Inconclusive results are not listed. The source made the active and inactive calls. The calls were made as follows: active = hit-call score of the fitted dose curve at least 0.9, where 1 is the maximum; inconclusive = response in the unintended direction; inactive = score below 0.9.
target: rat Thyrotropin Releasing Hormone Receptor (TRH), Trhr (gene 25570) (UniProt Q01717); assay: NVS_GPCR_rTRH: NovaScreen (NVS) G Protein-Coupled Receptor Assay for rat Thyrotropin Releasing Hormone Receptor (TRH) (AID 2283329);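 also: hit means lower bound tracer signal versus DMSO baseline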
Experimental: NVS_GPCR_rTRH is a biochemical, single-readout assay that uses extracted gene-proteins from Rat forebrain membranes in a tissue-based cell-free assay. Measurements were taken 4 hours after chemical dosing in a 48-well plate.NVS_GPCR_rTRH is one of one assay component(s) measured or calculated from the NVS_GPCR_rTRH assay. It is designed to make measurements of radioligand binding, a form of binding reporter, as detected with scintillation counting signals by Filter-based radiodetection technology.Data from the assay component NVS_GPCR_rTRH was analyzed into 1 assay endpoint. This assay endpoint, NVS_GPCR_rTRH, was analyzed in the positive analysis fitting direction relative to DMSO as the negative control and baseline of activity. Using a type of binding reporter, loss-of-signal activity can be used to understand changes in the binding as they relate to the gene Trhr. Furthermore, this assay endpoint can be referred to as a primary readout, because the performed assay has only produced 1 assay endpoint. To generalize the intended target to other relatable targets, this assay endpoint is annotated to the gpcr intended target family, where the subfamily is rhodopsin-like receptor.
Binding assays used specific radioligands (tritiated, iodinated) with non-radioactive competitive displacement ligands in agonist or antagonist protocols (as indicated) and various reference compounds and inhibitors to titrate specific binding to receptors and transporters. Most enzyme assays (CYPs, kinases, phosphatases, proteases, HDACs) used recombinant protein and specific substrates (fluorescence mostly, some colorimetric and radioactive) and inhibitors, followed by a biochemical separation of substrate and product. All assays for the biochemical HTS were initially run in duplicate at a single concentration (10 uM for CYP450 assays and 25 uM for all others). […] Each assay was run with positive and negative controls, and concurrent controls on every plate. The follow-up (secondary) screen tested active chemical-pairs in concentration series, as well as a few additional assays not tested in the primary screen, some selected negative inactives, and several cases re-run in the concentration series for confirmatory purposes.

Sequence of rat Thyrotropin Releasing Hormone Receptor (TRH), Trhr (gene 25570) (Q01717 whole entry, looked up): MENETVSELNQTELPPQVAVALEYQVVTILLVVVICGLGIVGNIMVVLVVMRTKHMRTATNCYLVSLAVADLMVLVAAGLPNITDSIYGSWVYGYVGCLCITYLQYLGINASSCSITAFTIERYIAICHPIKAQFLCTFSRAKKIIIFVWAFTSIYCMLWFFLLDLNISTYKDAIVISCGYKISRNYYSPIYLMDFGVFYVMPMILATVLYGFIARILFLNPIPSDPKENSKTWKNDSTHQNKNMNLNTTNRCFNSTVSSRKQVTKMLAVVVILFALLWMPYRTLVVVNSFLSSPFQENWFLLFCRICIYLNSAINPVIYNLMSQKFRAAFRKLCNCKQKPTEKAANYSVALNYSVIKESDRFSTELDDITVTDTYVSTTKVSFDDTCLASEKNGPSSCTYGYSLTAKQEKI

Row | Compound | outcome
1 | CC(=Cc1ccccc1)[N+](=O)[O-] | inactive
2 | CC(C)N(C(=O)CCl)c1ccccc1 | inactive
3 | O=S1(=O)OC(c2cc(Br)c(O)c(Br)c2)(c2cc(Br)c(O)c(Br)c2)c2ccccc21 | inactive
4 | CNC(=O)O/N=C/C(C)(C)S(C)(=O)=O | inactive
5 | O=C(CBr)c1ccc(O)cc1 | inactive
6 | O=c1nc(O)n(Cl)c(=O)n1Cl | inactive
7 | CCC[CH2][Sn]([Cl])([Cl])[CH2]CCC | inactive
8 | CC(O)(CS(=O)(=O)c1ccc(F)cc1)C(=O)Nc1ccc(C#N)c(C(F)(F)F)c1 (configuration not stated) | inactive
9 | CCOCn1c(-c2ccc(Cl)cc2)c(C#N)c(Br)c1C(F)(F)F | inactive
10 | N#CCCC(Br)(C#N)CBr (configuration not stated) | inactive
11 | N#CCC#N | inactive
12 | O=C(CCl)Nc1ccccc1 | inactive
13 | O=c1[nH]c(=O)n(Cl)c(=O)n1Cl | inactive
14 | COc1ccccc1N | inactive
15 | O=[N+]([O-])c1ccc(Cl)c([N+](=O)[O-])c1 | inactive
16 | COc1nn(C(=O)NS(=O)(=O)c2ccccc2OC(F)(F)F)c(=O)n1C | inactive
17 | CN(N=O)C(N)=O | inactive
